{"source": "PubChem BioAssay (Tox21)", "note": "Inconclusive results are not listed. A call without a number means that no potency is given here. The source made the active and inactive calls. Calls follow the shape of the dose curve; as a rule, active = well fitted inhibition curve with a large enough effect in the repeat runs; inconclusive = weak or mixed curves; inactive = no such curve, though single readings can be large or run the other way. Potency is read from the fitted curve at half-maximal effect."}
{"molecular_target": "Cytochrome P450 2C19 (Homo sapiens) (UniProt P33261)", "sequence (P33261 whole entry, looked up)": "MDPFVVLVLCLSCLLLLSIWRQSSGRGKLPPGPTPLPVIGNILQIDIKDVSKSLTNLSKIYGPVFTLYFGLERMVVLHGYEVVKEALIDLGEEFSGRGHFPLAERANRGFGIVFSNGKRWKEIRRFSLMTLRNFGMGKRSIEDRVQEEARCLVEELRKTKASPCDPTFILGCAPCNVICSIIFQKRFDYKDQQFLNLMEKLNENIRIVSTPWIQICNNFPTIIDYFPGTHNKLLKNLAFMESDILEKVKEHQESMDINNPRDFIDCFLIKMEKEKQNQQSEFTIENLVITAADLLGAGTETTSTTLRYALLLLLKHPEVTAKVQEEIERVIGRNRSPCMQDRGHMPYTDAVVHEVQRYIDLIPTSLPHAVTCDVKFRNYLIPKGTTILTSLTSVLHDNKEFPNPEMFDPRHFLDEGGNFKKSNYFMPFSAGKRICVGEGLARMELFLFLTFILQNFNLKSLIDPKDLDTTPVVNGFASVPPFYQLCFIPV", "experiment": "Cytochrome P450 Family 2 Subfamily C Member 19 (CYP2C19) small molecule antagonists: luciferase reporter qHTS assay (AID 1671197); also: nearly all actives have a fitted effect of over 65% in size", "conditions": "P450-Glo CYP2C19 enzyme, luciferin luminescence, 1 h; series mostly up to 115 µM", "in_short": "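Light output is proportional to CYP2C19 activity: proluciferin substrate is converted to luciferin, then detected by a luciferin detection reagent that also stops the 1 h, 37C NADPH-driven reaction. Ketoconazole serves as positive control.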"}
{"smiles": "CCC(=O)Nc1ccc(O)cc1", "Potency": "inactive"}
{"smiles": "CC(=O)Oc1cc(C(C)C)c(OCCN(C)C)cc1C", "Potency": "inactive"}
{"smiles": "N#Cc1ccc(C(c2ccc(C#N)cc2)n2cncn2)cc1", "Potency": "13.3 µM (active)"}
{"smiles": "NS(=O)(=O)c1cc(-c2nn[nH]n2)c(NCc2cccs2)cc1Cl", "Potency": "inactive"}
{"smiles": "Cc1c(-c2ccccc2)oc2c(C(=O)OCCN3CCCCC3)cccc2c1=O", "Potency": "inactive"}
{"smiles": "OCc1ccccc1O", "Potency": "inactive"}
{"smiles": "C[C@@H]1CN(c2c(F)c(F)c3c(=O)c(C(=O)O)cn(C4CC4)c3c2F)C[C@H](C)N1", "activity change, negative = inhibition": "5.04% [at 23.6 µM] (inactive)"}
{"smiles": "CC(=O)N(CC(O)CN(C(C)=O)c1c(I)c(C(=O)NCC(O)CO)c(I)c(C(=O)NCC(O)CO)c1I)c1c(I)c(C(=O)NCC(O)CO)c(I)c(C(=O)NCC(O)CO)c1I", "note": "(stereo not drawn)", "Potency": "inactive"}
{"smiles": "CC(C)O", "Potency": "inactive"}
{"smiles": "CN1CCN(c2c(F)cc3c(=O)c(C(=O)O)cn(CCF)c3c2F)CC1", "Potency": "inactive"}
{"smiles": "CN1CCN(c2c(F)cc3c(=O)c(C(=O)O)cn4c3c2SCC4)CC1", "Potency": "inactive"}
{"smiles": "O=c1[nH]c(=O)n([C@H]2C[C@H](O)[C@@H](CO)O2)cc1C(F)(F)F", "Potency": "inactive"}
{"smiles": "Cc1nnc(SCC2=C(C(=O)O)N3C(=O)[C@@H](NC(=O)Cn4cnnn4)[C@H]3SC2)s1", "Potency": "inactive"}
{"smiles": "CCCCc1ccc2nc(NC(=O)OC)[nH]c2c1", "Potency": "inactive"}
{"smiles": "Oc1ccccc1C=NCc1ccccc1", "Potency": "inactive"}
{"smiles": "NC/C=C/C(=O)O", "Potency": "inactive"}
{"smiles": "COc1ccccc1N1CCN(CCCNc2cc(=O)n(C)c(=O)n2C)CC1", "Potency": "inactive"}
{"smiles": "CS(=O)(=O)c1ccc([C@@H](O)[C@@H](CF)NC(=O)C(Cl)Cl)cc1", "Potency": "21.9 µM (active)"}
